We go through four compounds from ChEMBL document CHEMBL1961873, “Compounds: GSK PKIS; Assays: Nanosyn kinase panel” (2012).

Usually inhibition stands for the relative decrease from the control value, in per cent.

Assay [1] has as its target T1, Ephrin type-B receptor 2 (Homo sapiens) (UniProt P29323).
T1 sequence (whole entry): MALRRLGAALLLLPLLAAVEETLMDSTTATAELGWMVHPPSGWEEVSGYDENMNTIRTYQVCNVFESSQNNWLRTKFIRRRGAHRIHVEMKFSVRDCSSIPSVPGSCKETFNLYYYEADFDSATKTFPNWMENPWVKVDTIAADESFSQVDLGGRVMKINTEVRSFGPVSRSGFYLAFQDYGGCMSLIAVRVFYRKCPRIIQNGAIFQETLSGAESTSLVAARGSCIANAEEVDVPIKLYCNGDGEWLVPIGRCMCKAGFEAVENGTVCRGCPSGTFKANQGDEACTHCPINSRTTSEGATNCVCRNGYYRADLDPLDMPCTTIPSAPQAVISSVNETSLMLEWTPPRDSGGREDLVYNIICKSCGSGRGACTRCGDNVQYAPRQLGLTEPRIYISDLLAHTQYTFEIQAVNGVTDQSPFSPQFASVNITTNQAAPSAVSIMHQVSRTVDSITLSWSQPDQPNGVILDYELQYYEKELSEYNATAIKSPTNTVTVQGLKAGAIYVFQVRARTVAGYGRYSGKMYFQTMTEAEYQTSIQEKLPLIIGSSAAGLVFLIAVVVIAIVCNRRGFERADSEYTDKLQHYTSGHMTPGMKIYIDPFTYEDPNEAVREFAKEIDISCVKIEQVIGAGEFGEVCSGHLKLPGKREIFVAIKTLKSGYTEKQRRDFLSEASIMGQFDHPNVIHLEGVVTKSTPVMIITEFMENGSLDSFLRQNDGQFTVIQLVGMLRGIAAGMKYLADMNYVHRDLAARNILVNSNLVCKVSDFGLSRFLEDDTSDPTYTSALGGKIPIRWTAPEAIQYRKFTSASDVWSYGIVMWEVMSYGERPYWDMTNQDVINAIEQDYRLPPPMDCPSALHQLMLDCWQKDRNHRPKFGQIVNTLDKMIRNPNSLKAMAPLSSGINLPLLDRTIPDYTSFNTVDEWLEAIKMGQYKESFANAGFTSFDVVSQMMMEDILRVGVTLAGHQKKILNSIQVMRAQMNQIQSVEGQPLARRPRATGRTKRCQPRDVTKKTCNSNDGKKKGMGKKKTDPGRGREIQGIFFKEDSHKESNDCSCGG
Particulars: at 1 µM.

In assay [2] the target is T2, Ephrin type-B receptor 3 (Homo sapiens) (UniProt P54753).
T2 sequence (whole entry): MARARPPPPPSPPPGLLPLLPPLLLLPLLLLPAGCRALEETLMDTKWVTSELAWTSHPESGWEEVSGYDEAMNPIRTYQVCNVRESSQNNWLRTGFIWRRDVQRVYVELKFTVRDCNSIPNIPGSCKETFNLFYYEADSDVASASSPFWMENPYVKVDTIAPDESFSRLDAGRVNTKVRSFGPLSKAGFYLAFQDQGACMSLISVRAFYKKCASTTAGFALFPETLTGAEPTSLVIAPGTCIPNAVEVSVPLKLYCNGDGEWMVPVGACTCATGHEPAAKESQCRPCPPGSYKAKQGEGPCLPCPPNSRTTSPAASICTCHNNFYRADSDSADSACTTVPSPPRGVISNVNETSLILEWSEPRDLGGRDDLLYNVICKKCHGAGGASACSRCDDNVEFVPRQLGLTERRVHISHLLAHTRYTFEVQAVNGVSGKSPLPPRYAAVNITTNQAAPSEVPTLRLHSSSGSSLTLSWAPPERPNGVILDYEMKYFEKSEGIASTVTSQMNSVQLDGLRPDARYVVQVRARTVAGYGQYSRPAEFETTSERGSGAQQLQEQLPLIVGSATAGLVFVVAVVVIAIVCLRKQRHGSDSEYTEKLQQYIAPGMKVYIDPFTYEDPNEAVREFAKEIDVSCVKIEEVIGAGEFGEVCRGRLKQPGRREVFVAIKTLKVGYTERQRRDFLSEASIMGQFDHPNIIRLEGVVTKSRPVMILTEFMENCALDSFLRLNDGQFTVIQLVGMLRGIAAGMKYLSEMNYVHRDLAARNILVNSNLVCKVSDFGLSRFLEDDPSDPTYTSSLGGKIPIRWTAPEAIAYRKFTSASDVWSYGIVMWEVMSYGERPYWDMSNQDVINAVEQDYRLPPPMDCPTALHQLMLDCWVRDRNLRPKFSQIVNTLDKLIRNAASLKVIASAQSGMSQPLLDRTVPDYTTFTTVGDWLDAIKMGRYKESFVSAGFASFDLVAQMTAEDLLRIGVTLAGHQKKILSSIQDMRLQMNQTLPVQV
To be noted: at 0.1 µM.

In assay [3] the target is T2, Ephrin type-B receptor 3 (Homo sapiens). Particulars: at 1 µM.
Assay [4] addresses T3, Ephrin type-B receptor 4 (Homo sapiens) (UniProt P54760).
T3 sequence (whole entry): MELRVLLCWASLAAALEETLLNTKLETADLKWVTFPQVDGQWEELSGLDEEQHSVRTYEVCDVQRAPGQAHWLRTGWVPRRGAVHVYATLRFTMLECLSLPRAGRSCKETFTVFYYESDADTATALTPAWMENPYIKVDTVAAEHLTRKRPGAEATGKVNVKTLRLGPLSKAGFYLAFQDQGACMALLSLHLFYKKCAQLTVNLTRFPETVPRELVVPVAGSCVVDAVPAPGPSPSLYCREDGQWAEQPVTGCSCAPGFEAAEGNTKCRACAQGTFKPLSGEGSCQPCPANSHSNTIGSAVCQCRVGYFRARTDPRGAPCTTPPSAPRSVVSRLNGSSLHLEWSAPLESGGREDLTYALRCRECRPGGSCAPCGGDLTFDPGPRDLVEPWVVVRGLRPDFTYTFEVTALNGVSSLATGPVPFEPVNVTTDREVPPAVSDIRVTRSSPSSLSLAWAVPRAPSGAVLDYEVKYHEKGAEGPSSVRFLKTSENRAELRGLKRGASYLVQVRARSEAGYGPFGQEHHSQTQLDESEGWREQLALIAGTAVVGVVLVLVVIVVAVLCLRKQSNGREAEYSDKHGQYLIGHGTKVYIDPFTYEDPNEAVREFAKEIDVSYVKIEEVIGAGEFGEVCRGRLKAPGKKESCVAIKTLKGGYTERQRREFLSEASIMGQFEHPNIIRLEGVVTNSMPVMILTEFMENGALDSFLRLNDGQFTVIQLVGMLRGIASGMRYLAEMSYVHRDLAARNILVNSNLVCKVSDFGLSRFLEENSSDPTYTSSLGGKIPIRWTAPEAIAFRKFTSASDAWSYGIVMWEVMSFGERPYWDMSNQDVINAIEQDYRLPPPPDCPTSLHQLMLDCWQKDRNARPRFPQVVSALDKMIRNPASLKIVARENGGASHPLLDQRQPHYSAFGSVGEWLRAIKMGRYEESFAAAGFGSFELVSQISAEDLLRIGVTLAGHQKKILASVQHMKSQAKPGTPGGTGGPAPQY
To be noted: at 0.1 µM.

In assay [5] the target is T3, Ephrin type-B receptor 4 (Homo sapiens). To be noted: at 1 µM.
Assay [6] deals with Receptor tyrosine-protein kinase erbB-2 (Homo sapiens) (UniProt P04626). Particulars: at 0.1 µM.
Chain of Receptor tyrosine-protein kinase erbB-2 (Homo sapiens) (P04626 whole entry): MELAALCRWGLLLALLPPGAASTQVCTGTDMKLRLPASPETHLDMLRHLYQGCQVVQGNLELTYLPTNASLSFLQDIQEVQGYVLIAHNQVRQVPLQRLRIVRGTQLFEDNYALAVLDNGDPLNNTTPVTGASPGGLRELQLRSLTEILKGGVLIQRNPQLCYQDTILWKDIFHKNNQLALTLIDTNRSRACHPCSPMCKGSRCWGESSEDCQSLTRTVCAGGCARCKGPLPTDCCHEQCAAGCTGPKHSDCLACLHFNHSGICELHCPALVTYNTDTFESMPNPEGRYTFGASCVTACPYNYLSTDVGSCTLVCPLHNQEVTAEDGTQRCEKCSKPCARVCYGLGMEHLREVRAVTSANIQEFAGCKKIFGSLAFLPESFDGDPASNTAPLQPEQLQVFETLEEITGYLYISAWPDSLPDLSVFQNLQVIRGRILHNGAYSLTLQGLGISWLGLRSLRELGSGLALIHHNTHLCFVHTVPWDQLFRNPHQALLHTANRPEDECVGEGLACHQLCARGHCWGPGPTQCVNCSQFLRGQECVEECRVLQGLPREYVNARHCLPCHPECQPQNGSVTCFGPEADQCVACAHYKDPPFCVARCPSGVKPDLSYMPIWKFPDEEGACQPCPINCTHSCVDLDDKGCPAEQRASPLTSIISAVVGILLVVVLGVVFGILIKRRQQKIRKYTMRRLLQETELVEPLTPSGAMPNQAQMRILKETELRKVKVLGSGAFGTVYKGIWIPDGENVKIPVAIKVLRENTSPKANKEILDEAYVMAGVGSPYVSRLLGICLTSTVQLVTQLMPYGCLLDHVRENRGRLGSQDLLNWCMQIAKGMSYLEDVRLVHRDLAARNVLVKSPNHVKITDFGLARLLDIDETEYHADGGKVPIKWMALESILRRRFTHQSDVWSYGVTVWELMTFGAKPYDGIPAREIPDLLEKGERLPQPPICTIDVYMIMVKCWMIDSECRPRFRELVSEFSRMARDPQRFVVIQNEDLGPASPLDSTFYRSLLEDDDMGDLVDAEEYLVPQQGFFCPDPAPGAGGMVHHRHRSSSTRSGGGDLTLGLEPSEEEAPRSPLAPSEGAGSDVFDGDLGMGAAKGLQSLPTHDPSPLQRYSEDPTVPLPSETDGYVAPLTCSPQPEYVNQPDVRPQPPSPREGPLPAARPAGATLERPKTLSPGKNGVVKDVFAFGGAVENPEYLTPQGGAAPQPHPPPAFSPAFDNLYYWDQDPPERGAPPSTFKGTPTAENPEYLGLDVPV
The target is the same in assay [7]. To be noted: at 1 µM.
In assay [8] the target is Receptor tyrosine-protein kinase erbB-4 (Homo sapiens) (UniProt Q15303). Particulars: at 0.1 µM.
The target is the same in assay [9]. Particulars: at 1 µM.
Assay [10] deals with Tyrosine-protein kinase Fer (Homo sapiens) (UniProt P16591). Particulars: at 0.1 µM.
Chain of Tyrosine-protein kinase Fer (Homo sapiens) (P16591 whole entry, looked up): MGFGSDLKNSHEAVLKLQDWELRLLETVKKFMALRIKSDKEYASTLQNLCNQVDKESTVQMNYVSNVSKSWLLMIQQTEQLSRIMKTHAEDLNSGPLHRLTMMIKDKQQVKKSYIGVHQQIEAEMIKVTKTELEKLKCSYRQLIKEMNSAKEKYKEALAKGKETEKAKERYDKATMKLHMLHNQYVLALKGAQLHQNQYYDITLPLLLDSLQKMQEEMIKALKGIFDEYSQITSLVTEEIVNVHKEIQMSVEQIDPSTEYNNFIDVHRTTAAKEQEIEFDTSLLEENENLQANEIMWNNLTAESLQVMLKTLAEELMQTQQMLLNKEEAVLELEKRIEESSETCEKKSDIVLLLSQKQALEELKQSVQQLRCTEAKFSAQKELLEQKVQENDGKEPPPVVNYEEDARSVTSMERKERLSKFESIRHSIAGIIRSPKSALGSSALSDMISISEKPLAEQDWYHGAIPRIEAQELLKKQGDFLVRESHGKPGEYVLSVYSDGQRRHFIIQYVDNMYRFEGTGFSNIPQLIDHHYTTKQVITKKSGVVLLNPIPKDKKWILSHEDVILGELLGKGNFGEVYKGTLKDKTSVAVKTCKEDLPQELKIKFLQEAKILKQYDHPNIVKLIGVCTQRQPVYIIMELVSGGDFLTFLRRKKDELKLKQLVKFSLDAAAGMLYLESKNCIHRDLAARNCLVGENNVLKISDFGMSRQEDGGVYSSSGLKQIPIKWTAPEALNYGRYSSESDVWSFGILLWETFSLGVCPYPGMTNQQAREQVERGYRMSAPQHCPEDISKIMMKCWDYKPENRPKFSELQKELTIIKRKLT
For assay [11] the target is unchanged. Particulars: at 1 µM.
The target in assay [12] is Tyrosine-protein kinase Fes/Fps (Homo sapiens) (UniProt P07332). Particulars: at 0.1 µM.
Assay [13] shares this target. To be noted: at 1 µM.
For assay [14], the target named is Fibroblast growth factor receptor 1 (Homo sapiens) (UniProt P11362). To be noted: at 0.1 µM.
Chain of Fibroblast growth factor receptor 1 (Homo sapiens) (P11362 22-822 limits assumed): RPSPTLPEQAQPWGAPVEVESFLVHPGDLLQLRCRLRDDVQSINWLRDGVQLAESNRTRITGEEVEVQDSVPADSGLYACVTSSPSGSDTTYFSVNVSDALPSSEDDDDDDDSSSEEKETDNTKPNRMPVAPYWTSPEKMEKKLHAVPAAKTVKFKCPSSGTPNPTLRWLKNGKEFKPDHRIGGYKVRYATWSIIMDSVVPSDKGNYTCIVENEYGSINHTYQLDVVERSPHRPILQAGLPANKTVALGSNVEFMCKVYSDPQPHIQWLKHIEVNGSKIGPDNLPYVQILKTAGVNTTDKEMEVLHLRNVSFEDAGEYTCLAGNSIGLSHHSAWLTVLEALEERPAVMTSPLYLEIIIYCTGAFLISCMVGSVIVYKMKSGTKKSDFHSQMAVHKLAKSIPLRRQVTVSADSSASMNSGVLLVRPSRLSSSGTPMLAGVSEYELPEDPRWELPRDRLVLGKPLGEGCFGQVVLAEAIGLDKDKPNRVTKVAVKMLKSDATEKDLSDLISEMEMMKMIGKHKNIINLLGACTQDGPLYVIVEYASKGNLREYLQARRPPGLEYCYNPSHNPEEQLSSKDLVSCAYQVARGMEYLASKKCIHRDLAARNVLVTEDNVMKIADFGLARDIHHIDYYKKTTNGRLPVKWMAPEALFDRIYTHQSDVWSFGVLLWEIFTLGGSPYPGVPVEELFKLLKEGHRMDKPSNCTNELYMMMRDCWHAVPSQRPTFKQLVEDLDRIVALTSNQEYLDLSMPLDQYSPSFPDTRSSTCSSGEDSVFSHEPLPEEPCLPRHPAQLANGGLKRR
Assay [15] shares this target. To be noted: at 1 µM.
For assay [16], the target named is Fibroblast growth factor receptor 2 (Homo sapiens) (UniProt P21802). Particulars: at 0.1 µM.
Chain of Fibroblast growth factor receptor 2 (Homo sapiens) (P21802 22-821 limits assumed): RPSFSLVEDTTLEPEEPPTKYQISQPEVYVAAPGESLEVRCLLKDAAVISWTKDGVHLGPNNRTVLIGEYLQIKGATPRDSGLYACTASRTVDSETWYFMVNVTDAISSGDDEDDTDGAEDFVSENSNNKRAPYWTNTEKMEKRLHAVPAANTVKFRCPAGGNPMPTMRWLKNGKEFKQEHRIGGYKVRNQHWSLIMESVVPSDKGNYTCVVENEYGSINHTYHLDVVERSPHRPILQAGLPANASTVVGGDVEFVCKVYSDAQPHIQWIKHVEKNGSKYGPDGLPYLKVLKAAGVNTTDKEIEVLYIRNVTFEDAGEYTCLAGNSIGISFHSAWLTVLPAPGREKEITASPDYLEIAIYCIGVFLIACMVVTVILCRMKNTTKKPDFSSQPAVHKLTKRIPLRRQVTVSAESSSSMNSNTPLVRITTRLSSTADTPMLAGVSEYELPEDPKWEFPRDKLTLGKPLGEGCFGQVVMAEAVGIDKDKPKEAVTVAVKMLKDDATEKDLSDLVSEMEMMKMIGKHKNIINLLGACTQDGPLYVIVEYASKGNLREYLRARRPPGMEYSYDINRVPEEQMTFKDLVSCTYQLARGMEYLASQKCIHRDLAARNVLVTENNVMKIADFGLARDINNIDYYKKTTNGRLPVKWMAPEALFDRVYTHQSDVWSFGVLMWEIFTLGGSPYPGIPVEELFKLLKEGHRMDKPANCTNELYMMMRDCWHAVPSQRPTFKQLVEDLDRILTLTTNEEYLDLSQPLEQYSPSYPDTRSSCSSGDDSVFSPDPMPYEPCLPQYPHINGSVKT
Assay [17] shares this target. Particulars: at 1 µM.
Assay [18] has as its target Fibroblast growth factor receptor 3 (Homo sapiens) (UniProt P22607). Particulars: at 0.1 µM.
The target is the same in assay [19]. Particulars: at 1 µM.
In assay [20] the target is Fibroblast growth factor receptor 4 (Homo sapiens) (UniProt P22455). To be noted: at 0.1 µM.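 Note: values are mean percent inhibition of FGFR4.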
Chain of Fibroblast growth factor receptor 4 (Homo sapiens) (P22455 22-802 limits assumed): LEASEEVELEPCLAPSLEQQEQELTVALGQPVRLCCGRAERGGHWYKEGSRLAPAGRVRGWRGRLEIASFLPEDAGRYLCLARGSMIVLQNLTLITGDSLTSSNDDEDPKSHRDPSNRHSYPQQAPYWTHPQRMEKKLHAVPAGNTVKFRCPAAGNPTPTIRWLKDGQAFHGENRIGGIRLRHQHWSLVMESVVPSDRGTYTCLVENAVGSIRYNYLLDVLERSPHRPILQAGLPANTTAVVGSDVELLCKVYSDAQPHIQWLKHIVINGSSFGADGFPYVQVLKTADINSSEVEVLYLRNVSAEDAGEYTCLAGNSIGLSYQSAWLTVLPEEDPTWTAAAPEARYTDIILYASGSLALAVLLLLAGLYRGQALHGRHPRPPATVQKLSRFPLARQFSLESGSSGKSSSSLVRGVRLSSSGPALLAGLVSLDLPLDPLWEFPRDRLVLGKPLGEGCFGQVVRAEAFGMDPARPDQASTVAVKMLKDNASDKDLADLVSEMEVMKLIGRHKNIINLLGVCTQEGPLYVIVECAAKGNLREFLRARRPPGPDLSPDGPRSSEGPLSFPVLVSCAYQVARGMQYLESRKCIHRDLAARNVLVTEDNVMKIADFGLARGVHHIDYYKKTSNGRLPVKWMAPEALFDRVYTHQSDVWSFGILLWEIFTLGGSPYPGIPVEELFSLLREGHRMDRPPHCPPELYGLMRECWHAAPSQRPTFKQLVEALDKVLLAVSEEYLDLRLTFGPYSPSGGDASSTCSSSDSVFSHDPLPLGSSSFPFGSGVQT

For the compound `COc1cccc(COc2cc(-n3cnc4ccccc43)sc2C(N)=O)c1`, the inhibition in assay [1] was 0.89%; in assay [2], 0.5%; in [3] it was 2.27%; in assay [4], -2.06%; in assay [5], 1.33%; in assay [6], 2.53%. Moreover, the inhibition is 2.65% in assay [7]; 1.74% in assay [8]; 13.2% in assay [9]; -2.66% in assay [10]; 3.72% in [11]; 0.11% in [12]. The inhibition in assay [13] is 0.56%; in assay [14], -3.37%; in [15] it was -0.23%; in [16], -0.92%; in [17], 3.02%; in assay [18], -1.31%. Further, the inhibition in assay [19] is 0.24%; in [20], -1.48%.
Take `Cc1cc(-c2ccco2)cc(C)c1/C=C/c1cncc(-c2nn[nH]n2)c1`: the inhibition in [1] was 3.46%; in assay [2] it was 0.39%; in assay [3], 4.16%; in assay [4] it was 0.18%; in assay [5], 2.02%; in [6] it was 3.01%. Further, the inhibition was 3.5% in assay [7]; 2.03% in [8]; 15.7% in assay [9]; 4.17% in assay [10]; 7.85% in [11]; 1.75% in assay [12]. Further, the inhibition in assay [13] was 1.63%; in assay [14], -0.88%; in assay [15], 2.5%; in [16], 1.69%; in assay [17], 1.54%; in assay [18], -0.36%. For the same compound, the inhibition turned out to be 3.17% in assay [19] and 1.4% in assay [20].
For `CCn1c(-c2nonc2N)nc2c(C#CC(C)(C)O)nc(O[C@@H](CN)c3ccccc3)cc21`, the inhibition was 1.57% in assay [2]; -3.07% in [3]; -0.46% in [4]; 1.16% in assay [5]; -2.68% in assay [6]; -2.4% in assay [7]. In addition, the inhibition in assay [8] was 1.38%; in assay [9], 3.97%; in [10] it was 3.77%; in assay [11], 11.6%; in assay [12] it was -0.28%; in assay [13], 5.21%. Moreover, the inhibition is -5.77% in assay [14]; 6.16% in [15]; 0.17% in [16]; 1.12% in assay [17]; -1.56% in assay [18]; -0.33% in assay [19]. In addition, in assay [20], the inhibition is 0.28%.
Take `Nc1nonc1-c1nc2cnccc2n1C1CCCCC1`: the inhibition in [1] is -8.8%; in assay [2], -1.43%; in [3], -4.08%; in assay [4], -3.41%; in assay [5], -1.63%; in assay [6] it was -3.46%. Further, the inhibition is -1.33% in assay [7]; -5.14% in [8]; -5.19% in assay [9]; -1.75% in assay [10]; 1.83% in assay [11]; -2.28% in assay [12]. Moreover, the inhibition in assay [13] is -1.92%; in assay [14], -7.32%; in assay [15], -4.22%; in [16] it was -6.69%; in assay [17], -0.47%; in assay [18], -2.79%. Moreover, the results for the inhibition in [19] and in assay [20] were -2.23% and -1.75%, respectively.
